Hit rate of the full screen: of about 5,500 compounds, about 2,000 (36%) were called active. Inconclusive results (about 18%) are left out. Cut-off read from the data, not from the text of the source: active = normalized growth mostly below about 0.91 (no sharp cut-off); inconclusive = no clear call, values can overlap the other calls; inactive = mostly above about 0.92. The list shows a part of the results.
Test: chemical genetic growth profiling, strain panel (AID 1159580);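 note: tested at 20 µM; growth read once vehicle control cultures reached saturation at 30 °C; 1 = growth at the plate median or of vehicle wells; lower values mean less growth of the strain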
Details: growth OD
[1] = S. cerevisiae deletion strains, locus YGR078C, strain PAC10, active compounds read low
[2] = S. cerevisiae deletion strains, locus YNL128W, strain TEP1, active compounds read low
[3] = S. cerevisiae deletion strains, locus YNL322C, strain KRE1, active compounds read low
[4] = S. cerevisiae deletion strains, locus YHR030C, strain SLT2, active compounds read low
[5] = S. cerevisiae deletion strains, locus YJL095W, strain BCK1, active compounds read low

Measured: normalized growth

C[N+]1(C)CCc2cc3c(cc2[C@H]1[C@@H]1OC(=O)c2c1ccc1c2OCO1)OCO3
inactive: S. cerevisiae deletion strains, locus YAL040C, strain CLN3, active compounds read low 0.982 | S. cerevisiae deletion strains, locus YDR150W, strain NUM1, active compounds read low 0.997 | S. cerevisiae deletion strains, locus YER002W, strain NOP16, active compounds read low 0.991 | [1] 1.01 | [2] 1 | S. cerevisiae deletion strains, locus YNL153C, strain GIM3, active compounds read low 0.998 | S. cerevisiae deletion strains, locus YNL175C, strain NOP13, active compounds read low 0.987 | S. cerevisiae deletion strains, locus YNL197C, strain WHI3, active compounds read low 1.05 | S. cerevisiae deletion strains, locus YNL224C, strain SQS1, active compounds read low 0.994 | [3] 1.01 | S. cerevisiae deletion strains, locus YOR083W, strain WHI5 (second series), active compounds read low 1 | S. cerevisiae deletion strains, locus YPL055C, strain LGE1, active compounds read low 1.01

CCCCCCCCCCCC(=O)OCC(COP(=O)(O)OCC(O)COP(=O)(O)OCC(COC(=O)CCCCCCCCCCC)OC(=O)CCCCCCCCCCC)OC(=O)CCCCCCCCCCC (centres undefined)
active: S. cerevisiae deletion strains, locus YDL035C, strain GPR1, active compounds read low 0.663 | S. cerevisiae deletion strains, locus YDL074C, strain BRE1, active compounds read low 0.72 | S. cerevisiae deletion strains, locus YDL101C, strain DUN1, active compounds read low 0.839 | S. cerevisiae deletion strains, locus YDR162C, strain NBP2, active compounds read low 0.55 | S. cerevisiae deletion strains, locus YEL061C, strain CIN8, active compounds read low 0.861 | S. cerevisiae deletion strains, locus YGL086W, strain mad1, active compounds read low 0.927 | S. cerevisiae deletion strains, locus YGL248W, strain PDE1, active compounds read low 0.876 | S. cerevisiae deletion strains, locus YGR229C, strain SMI1, active compounds read low 0.181 | S. cerevisiae deletion strains, locus YHR129C, strain ARP1, active compounds read low 0.902 | S. cerevisiae deletion strains, locus YIL066C, strain RNR3, active compounds read low 0.633 | S. cerevisiae deletion strains, locus YIL073C, strain SPO22, active compounds read low 0.524 | S. cerevisiae deletion strains, locus YJL187C, strain SWE1 (second series), active compounds read low 0.703 | S. cerevisiae deletion strains, locus YJR043C, strain POL32, active compounds read low 0.632 | S. cerevisiae deletion strains, locus YKL190W, strain CNB1, active compounds read low 0.682 | S. cerevisiae deletion strains, locus YLR039C, strain RIC1, active compounds read low 0.671 | S. cerevisiae deletion strains, locus YLR058C, strain SHM2, active compounds read low 0.811 | S. cerevisiae deletion strains, locus YLR342W, strain FKS1 (second series), active compounds read low 0.549 | S. cerevisiae deletion strains, locus YLR418C, strain cdc73, active compounds read low 0.765 | S. cerevisiae deletion strains, locus YML016C, strain PPZ1, active compounds read low 0.792 | S. cerevisiae deletion strains, locus YMR307W, strain GAS1, active compounds read low 0.475 | [2] 0.589 | [3] 0.715 | S. cerevisiae deletion strains, locus YOL006C, strain TOP1, active compounds read low 0.29 | S. cerevisiae deletion strains, locus YOR061W, strain CKA2, active compounds read low 0.803 | S. cerevisiae strains, strain wild type, active compounds read low 0.56
inactive: S. cerevisiae deletion strains, locus YBR021W, strain FUR4, active compounds read low 0.99 | S. cerevisiae deletion strains, locus YBR229C, strain ROT2, active compounds read low 0.967 | S. cerevisiae deletion strains, locus YCL029C, strain bik1, active compounds read low 1.01 | S. cerevisiae deletion strains, locus YDL185W, strain tfp1, active compounds read low 0.981 | S. cerevisiae deletion strains, locus YDL192W, strain arf1, active compounds read low 0.972 | S. cerevisiae deletion strains, locus YDR101C, strain arx1, active compounds read low 1.03 | S. cerevisiae deletion strains, locus YDR318W, strain mcm21, active compounds read low 1 | S. cerevisiae deletion strains, locus YDR388W, active compounds read low 1.01 | S. cerevisiae deletion strains, locus YDR502C, strain sam2, active compounds read low 0.978 | S. cerevisiae deletion strains, locus YER110C, active compounds read low 1.03 | S. cerevisiae deletion strains, locus YER155C, strain BEM2, active compounds read low 1.02 | S. cerevisiae deletion strains, locus YER167W, strain BCK2, active compounds read low 0.953 | S. cerevisiae deletion strains, locus YGL078C, strain dbp3, active compounds read low 1.02 | [1] 0.879 | S. cerevisiae deletion strains, locus YGR135W, strain pre9, active compounds read low 0.923 | S. cerevisiae deletion strains, locus YGR252W, strain gcn5, active compounds read low 0.887 | [4] 0.965 | S. cerevisiae deletion strains, locus YHR079C, strain IRE1 (second series), active compounds read low 1.04 | S. cerevisiae deletion strains, locus YHR094C, strain hxt1, active compounds read low 1.03 | S. cerevisiae deletion strains, locus YHR200W, strain rpn10, active compounds read low 0.995 | S. cerevisiae deletion strains, locus YIL125W, strain kgd1, active compounds read low 1.03 | S. cerevisiae deletion strains, locus YIR030C, strain dcg1, active compounds read low 1.03 | [5] 0.816 | S. cerevisiae deletion strains, locus YJL134W, strain LCB3, active compounds read low 0.975 | S. cerevisiae deletion strains, locus YJL168C, strain set2, active compounds read low 1 | S. cerevisiae deletion strains, locus YKL009W, strain mrt4, active compounds read low 1.09 | S. cerevisiae deletion strains, locus YKL068W, active compounds read low 1.03 | S. cerevisiae deletion strains, locus YKL085W, strain MDH1 (second series), active compounds read low 1.01 | S. cerevisiae deletion strains, locus YKL085W, strain MDH1, active compounds read low 1.01 | S. cerevisiae deletion strains, locus YKR001C, strain vps1, active compounds read low 0.986 | S. cerevisiae deletion strains, locus YLR102C, strain apc9, active compounds read low 1.02 | S. cerevisiae deletion strains, locus YLR262C, strain YPT6, active compounds read low 0.798 | S. cerevisiae deletion strains, locus YLR268W, strain sec22, active compounds read low 0.937 | S. cerevisiae deletion strains, locus YLR330W, strain CHS5, active compounds read low 0.964 | S. cerevisiae deletion strains, locus YLR371W, strain rom2, active compounds read low 0.971 | S. cerevisiae deletion strains, locus YML032C, strain rad52, active compounds read low 1.03 | S. cerevisiae deletion strains, locus YML124C, strain tub3, active compounds read low 1.02 | S. cerevisiae deletion strains, locus YMR078C, strain ctf18, active compounds read low 1.02 | S. cerevisiae deletion strains, locus YMR223W, strain ubp8, active compounds read low 0.962 | S. cerevisiae deletion strains, locus YMR263W, strain SAP30, active compounds read low 0.923 | S. cerevisiae deletion strains, locus YNL067W, strain RPL9B, active compounds read low 0.891 | S. cerevisiae deletion strains, locus YNL233W, strain BNI4, active compounds read low 0.91 | S. cerevisiae deletion strains, locus YNL250W, strain rad50, active compounds read low 1.02 | S. cerevisiae deletion strains, locus YNL271C, strain bni1, active compounds read low 1 | S. cerevisiae deletion strains, locus YNL298W, strain CLA4, active compounds read low 1.01 | S. cerevisiae deletion strains, locus YNL307C, strain MCK1, active compounds read low 1.02 | S. cerevisiae deletion strains, locus YNR052C, strain pop2, active compounds read low 0.975 | S. cerevisiae deletion strains, locus YOL012C, strain htz1 0.377 | S. cerevisiae deletion strains, locus YOL147C, strain pex11, active compounds read low 1.02 | S. cerevisiae deletion strains, locus YOR069W, strain VPS5, active compounds read low 0.951 | S. cerevisiae deletion strains, locus YOR136W, strain idh2, active compounds read low 1.01 | S. cerevisiae deletion strains, locus YOR144C, strain elg1, active compounds read low 1.01 | S. cerevisiae deletion strains, locus YOR184W, strain ser1, active compounds read low 0.926 | S. cerevisiae deletion strains, locus YOR316C, strain cot1, active compounds read low 1.02 | S. cerevisiae deletion strains, locus YPR119W, strain clb2, active compounds read low 1.03 | S. cerevisiae deletion strains, locus YPR141C, strain kar3, active compounds read low 1.02 | S. cerevisiae deletion strains, locus YPR163C, strain tif3, active compounds read low 1.02 | S. cerevisiae deletion strains, locus YPR167C, strain met16, active compounds read low 1.02 | S. cerevisiae deletion strains, strain wtn01, active compounds read low 0.947

CCCCCCCCCCCCCCCC(=O)OCC(O)CO (centres undefined)
inactive: [4] 1 | S. cerevisiae deletion strains, locus YHR079C, strain IRE1, active compounds read low 0.99 | [5] 0.967 | S. cerevisiae deletion strains, locus YJR066W, strain TOR1, active compounds read low 0.936 | S. cerevisiae deletion strains, locus YLR113W, strain HOG1, active compounds read low 1 | S. cerevisiae deletion strains, locus YNL183C, strain NPR1, active compounds read low 0.93 | S. cerevisiae deletion strains, locus YOR231W, strain MKK1, active compounds read low 1.01 | S. cerevisiae deletion strains, locus YPL256C, strain CLN2, active compounds read low 1.02
